Experimental data as given in PubChem BioAssay AID1851 (National Center for Advancing Translational Sciences (NCATS), 2009).
Among all 16,000 compounds or so, about 5,800 (36%) were called active. Roughly 23% stayed inconclusive and do not appear here. This is one part of the list. A number with no mark means an inactive call. Calls come from the whole dose curve; as a rule, active = well fitted curve in the direction sought with a large enough effect; inconclusive = small, poorly fitted or top-dose-only effect, or effect the other way; inactive = no such curve, though single readings can be large or run the other way.

Biological target: Cytochrome P450 2C19 (Homo sapiens) (UniProt P33261)
Test: Cytochrome panel assay with activity outcomes
Details: recombinant CYP, pro-luciferin dealkylation, luminescence, p450-cyp2c19; series mostly up to 57.1 µM; activity, negative = inhibition: at the top concentration
% is set by controls: 0 for no effect and ±100 for the full control effect.

Cytochrome P450 2C19 (Homo sapiens), sequence (P33261 whole entry, looked up): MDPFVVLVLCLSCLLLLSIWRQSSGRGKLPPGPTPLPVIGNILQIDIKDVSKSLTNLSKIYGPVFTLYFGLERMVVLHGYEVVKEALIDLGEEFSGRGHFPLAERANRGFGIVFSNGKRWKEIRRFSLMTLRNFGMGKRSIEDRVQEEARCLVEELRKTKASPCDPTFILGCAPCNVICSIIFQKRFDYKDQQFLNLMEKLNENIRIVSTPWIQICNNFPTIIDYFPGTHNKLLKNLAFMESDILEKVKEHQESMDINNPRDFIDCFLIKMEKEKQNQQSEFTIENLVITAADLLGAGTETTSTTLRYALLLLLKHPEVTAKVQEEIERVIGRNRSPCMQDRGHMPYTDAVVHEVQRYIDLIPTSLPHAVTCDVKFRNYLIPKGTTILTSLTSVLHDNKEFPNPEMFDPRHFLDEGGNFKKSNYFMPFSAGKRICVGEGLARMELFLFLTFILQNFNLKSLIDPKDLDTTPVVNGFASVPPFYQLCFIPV

Row | SMILES | activity, negative = inhibition | AC50
1 | CCN1CCCCC(=N/O)/C(=N/O)CCCC1 | 10.8% [at 11.4 µM] | –
2 | O=C(COC(=O)c1cccc(S(=O)(=O)N2CCOCC2)c1)Nc1nc(-c2ccccc2Cl)cs1 | – | 3.98 µM (active)
3 | CC1CCC(NC(=O)CC(C)(C)Cc2nc3ccccc3c(=O)[nH]2)CC1 (configuration not stated) | – | 6.31 µM (active)
4 | N#Cc1ccc(CN2CCCC3(CCN(S(=O)(=O)c4ccccc4)CC3)C2)cc1 | – | 15.8 µM (active)
5 | Cc1c(NC(=O)CCCOc2ccccc2)cccc1[N+](=O)[O-] | – | 2.51 µM (active)
6 | O=S(=O)(NCc1cn2ccsc2n1)c1ccc(Oc2ccccc2)cc1 | – | 10 µM (active)
7 | O=C(Cc1ccccc1)NCCSCc1ccc(Cl)cc1 | – | 2.24 µM (active)
8 | CC(C)=CCC/C(C)=C/CO/N=C1/C[C@@H](O)[C@@H](O)[C@@H]2[C@@H]3C(=O)N(C(C)(C)C)C(=O)[C@H]3CC[C@@H]12 | -29.1% [at 11.4 µM] | –
9 | COc1cccc(-c2nc(NC3CCNCC3)c3ccccc3n2)c1 | 8.48% | –
10 | COc1ccccc1NC(=O)c1nc[nH]c1C(=O)Nc1ccccc1OC | 8.16% | –
11 | O=C(c1ccc(COc2ccc(F)cc2)o1)n1cccn1 | – | 3.55 µM (active)
12 | O=c1[nH]c2cc(Br)cnc2nc1/C=C(\O)c1ccc(F)cc1 | -27.4% | –
13 | Cc1[nH]c2ccccc2c1-c1cc(-c2cc(-c3c(C)[nH]c4ccccc34)on2)no1 | 0.833% [at 11.4 µM] | –
14 | COC(=O)C1CSC(C(=O)OC)N1C(=O)Nc1c(C)cccc1C (configuration not stated) | – | 7.94 µM (active)
15 | COc1ncc2nc(-c3ccc(Cl)cc3)c(=O)n(-c3ccccc3)c2n1 | -31.9% | –
16 | Cc1ccc(NC(=S)NCCN2CCOCC2)cc1C | – | 5.01 µM (active)
17 | CC(C)(CC(=O)N1CCN(c2ccc(Cl)cc2)CC1)CC1=NS(=O)(=O)c2ccccc2N1 | – | 7.94 µM (active)
18 | CC(=O)NNc1cccc(Cl)n1 | 11.9% | –
19 | COc1cccc(-c2nc(N(C)C)c3ccccc3n2)c1 | – | 20 µM (active)
20 | COc1ccc(NC2=NC(=S)N(c3ccc(C)cc3)C23CCCCC3)cc1 | 14.7% | –
21 | Cc1cccc(CNc2ncncc2-c2ccccc2C)c1 | – | 1 µM (active)
22 | O=C(Nc1cccc(F)c1)N1CC[C@@]2(CCCN(C(=O)c3cnccn3)C2)C1 | 26.6% | –
23 | CCOC(=O)N1CCN(C(=O)CNCc2cccs2)CC1 | -4.3% | –
24 | COc1ccc(C(=O)N2CCC3(CC2)CN(C(=O)NC(C)C)C3)cc1 | 9.55% | –
25 | O=C(CCS(=O)(=O)c1cccc2nsnc12)NC1CCCCC1 | – | 11.2 µM (active)
26 | OCC1CCCN(Cc2ccc(-c3ccccc3)cc2)C1 (configuration not stated) | 8.82% | –
27 | CO[C@@H]1/C=C\CC(=O)N[C@@H](C)C(=O)OC[C@H](NS(=O)(=O)c2ccc(C)cc2)[C@H](C)/C=C\CC(=O)OC[C@H]1C | -0.432% [at 11.4 µM] | –
